“And” between values parts separate entries of the source, which are not always exact repeats. Identical values can stand only once. Hit rate of the full screen: of about 2,000 compounds, about 100 (5%) were called active. Cut-off read from the data, not from the text of the source: active = z-score above about 2; inactive = the rest. The entries come from a sample that favours actives as a whole.
Test: supercomplex reporter luminescence per Hoechst cell count – Hoechst nuclei count (AID 1645838);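 note: control cybrid cells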;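 for z-score: higher means more mitochondrial supercomplex formation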
Details: Cells, luminescence/Hoechst cell count ratio; for z-score: stronger effect = higher value; for cell count: measured here: cell number, Hoechst nuclei count
[1] = library stock concentration (final well concentration not given) 80 uM
[2] = library stock concentration (final well concentration not given) 400 uM
[3] = library stock concentration (final well concentration not given) 2 mM
[4] = library stock concentration (final well concentration not given) 10 mM
[5] = library stock concentration (final well concentration not given) 46 uM
[6] = library stock concentration (final well concentration not given) 278 uM
[7] = library stock concentration (final well concentration not given) 1.67 mM

## COCC(c1ccc(C(F)(F)F)cc1)N1CCN(C2(C)CCN(C(=O)c3c(C)ncnc3C)CC2)CC1C (stereo not given)
[1]
  z-score: -0.275 (inactive)
  cell count: 6100
[2]
  z-score: -0.0621 (inactive)
  cell count: 5370
[3]
  z-score: -0.0993 (inactive)
  cell count: 5980
[4]
  z-score: 0.309 (inactive)
  cell count: 5030

## CC(C(=O)Nc1cccc(N=Cc2c(O)ccc3ccccc23)c1)c1ccccc1 (stereo not given)
  z-score: -0.78 (inactive)
  cell count: 5730

## COc1ccccc1Oc1c(NS(=O)(=O)c2ccc(C)cn2)nc(-c2ccncc2)nc1OC
[5]
  z-score: -0.0599 (inactive)
  cell count: 7280
[6]
  z-score: -0.113 (inactive)
  cell count: 6760
[7]
  z-score: 0.0903 (inactive)
  cell count: 7600
[4]
  z-score: 0.0187 (inactive)
  cell count: 7550

## CCCCCCCCCCCCCCCC(=O)OC[C@H](COP(=O)([O-])OCC[N+](C)(C)C)OC(=O)CCCCCCCC(=O)/C=C/C(=O)O
  z-score: -0.738 (inactive)
  cell count: 5950

## CCCCC[C@H](O)/C=C/[C@@H]1[C@H](C/C=C\CCCC(=O)O)[C@@H](O)C[C@H]1O
  z-score: -0.418 (inactive)
  cell count: 5540

## Cc1cc(Nc2ccc(NC(=O)c3ccc(Nc4ccnc5ccccc45)cc3)cc2)nc(N)n1
Library stock 10 mM
  outcome: inactive; censored for cell count
[1]
  z-score: -0.573 (inactive)
  cell count: 6440
[2]
  z-score: -0.616 (inactive)
  cell count: 6580
[3]
  z-score: -0.871 (inactive)
  cell count: 6140

## O=C(Nc1ccc(S(=O)(=O)Nc2ccccc2Cl)c(Cl)c1)c1ccccn1
[1]
  z-score: -0.0523 (inactive)
  cell count: 5940
[2]
  z-score: 0.247 (inactive)
  cell count: 5620
[3]
  z-score: 0.0843 (inactive)
  cell count: 5480
[4]
  z-score: -0.408 (inactive)
  cell count: 5970

## Cc1cc(Nc2cc(NC(=O)c3c(Cl)cccc3Cl)ccn2)nc(N)n1
Library stock 10 mM
  outcome: inactive
[5]
  z-score: -0.552 (inactive)
  cell count: 7000
[6]
  z-score: 2.25 (active)
  cell count: 3680
[7]
  z-score: 7.34 (active)
  cell count: 1560

## COc1ccc(C(=O)C(=O)c2ccccc2)cc1
[5]
  z-score: -0.147 (inactive)
  cell count: 5340
[6]
  z-score: -0.127 (inactive)
  cell count: 4770
[7]
  z-score: -0.0906 (inactive)
  cell count: 4920
[4]
  z-score: -0.261 (inactive)
  cell count: 4940

## CCCCCCCCCCCCCCCC(=O)SCCOP(=O)([O-])OCC[N+](C)(C)C
  z-score: 0.0631 (inactive)
  cell count: 5610

## COc1cc(C(=O)N2CCC(N3CCN(C)CC3)CC2)ccc1Nc1ncc2c(n1)N(C)c1ccccc1C(=O)N2C
[1]
  z-score: -0.05 (inactive)
  cell count: 4870
[2]
  z-score: 0.293 (inactive)
  cell count: 4880
[3]
  z-score: 2.34 (active)
  cell count: 4160
[4]
  z-score: 4.4 (active)
  cell count: 3320

## CCC1C(=O)N(C)c2cnc(Nc3ccc(C(=O)NC4CCN(C)CC4)cc3OC)nc2N1C1CCCC1 (stereo not given)
Library stock 80 µM
  outcome: inactive; censored for cell count
Library stock 400 µM
  outcome: inactive; censored for cell count
Library stock 2 mM
  outcome: inactive; censored for cell count
Library stock 10 mM
  outcome: inactive; censored for cell count

## COc1cc(C(=O)NC2CCN(C)CC2)ccc1Nc1ncc2c(n1)N(C1CCCC1)C(C)CC(=O)N2C (stereo not given)
Library stock 10 mM
  outcome: inactive; censored for cell count
[1]
  z-score: -0.18 (inactive)
  cell count: 4460
[2]
  z-score: -0.538 (inactive)
  cell count: 4710
[3]
  z-score: -0.076 (inactive)
  cell count: 4310

## CCCCC[C@@H](O)/C=C/[C@@H]1[C@H](C/C=C\CCCC(=O)O)[C@@H](O)C[C@H]1O
  z-score: -0.594 (inactive)
  cell count: 5750

## COCCOc1ccc2c(c1)ncn2-c1ccc2cccc(N3CCC(N)CC3)c2n1
Library stock 10 mM
  outcome: inactive; censored for cell count
[1]
  z-score: 1.84 (inactive)
  cell count: 4940
[2]
  z-score: 2.21 (active)
  cell count: 5070
[3]
  z-score: 2.12 (active)
  cell count: 4020

## CCCCC[C@H](O)CC[C@@H]1[C@@H](C/C=C\CCCC(=O)O)[C@@H](O)C[C@H]1O
  z-score: -1.49 (inactive)
  cell count: 6030

## CCCCC[C@H](O)/C=C/[C@@H]1[C@H](CCCCCCC(=O)O)[C@@H](O)C[C@H]1O
  z-score: 0.0726 (inactive)
  cell count: 4940

## CCN(CC)c1ccc(C2=C(Cl)C(=O)c3ncccc3C2=O)cc1
  z-score: -0.697 (inactive)
  cell count: 3780

## Cc1cc(N2CCOCC2)ccc1Nc1nc(NC2CCCCC2)c2[nH]cnc2n1
[5]
  z-score: -0.914 (inactive)
  cell count: 7450
[6]
  z-score: -0.363 (inactive)
  cell count: 5730
[7]
  z-score: 3.33 (active)
  cell count: 2040
[4]
  z-score: 3.68 (active)
  cell count: 2130

## c1ccc2c(Oc3nc(Nc4ccc(N5CCOCC5)cc4)c4ncn(C5CCCCC5)c4n3)cccc2c1
  z-score: -0.437 (inactive)
  cell count: 5560

## c1nc2nc(Nc3ccc(N4CCOCC4)cc3)nc(NC3CCCCC3)c2[nH]1
Library stock 2 mM
  outcome: inactive; censored for cell count
Library stock 10 mM
  outcome: inactive; censored for cell count
[1]
  z-score: -0.0131 (inactive)
  cell count: 4690
[2]
  z-score: 1.19 (inactive)
  cell count: 2200

## NC(N)=NN=Cc1ccc(Cl)c(Cl)c1
[1]
  z-score: -0.108 (inactive)
  cell count: 5310
[2]
  z-score: 0.196 (inactive)
  cell count: 4750
[3]
  z-score: -0.953 (inactive)
  cell count: 4910
[4]
  z-score: -0.658 (inactive)
  cell count: 4260

## CCCCC[C@H](O)/C=C/[C@H]1[C@H](O)CC(=O)[C@@H]1CCCCCCC(=O)NCCO
  z-score: 0.115 (inactive)
  cell count: 5420

## NC1=NC(=O)/C(=C/c2ccc(O)cc2)S1
  z-score: 0.333 (inactive)
  cell count: 5020

## CCCCCCCC/C=C\CCCCCCCC(=O)OCC(O)COP(=O)(O)O (stereo not given)
  z-score: -0.58 (inactive)
  cell count: 5650

## O=C(O)CCC/C=C\C[C@@H]1[C@@H](/C=C/[C@@H](O)COc2cccc(C(F)(F)F)c2)[C@H](O)C[C@@H]1O
  z-score: -0.654 (inactive)
  cell count: 5730

## Cc1ccc(COC(=O)N2CCC(CNc3ncccn3)C(F)C2)cc1 (stereo not given)
[1]
  z-score: -0.136 (inactive)
  cell count: 5400
[2]
  z-score: 0.087 (inactive)
  cell count: 5130
[3]
  z-score: -0.148 (inactive)
  cell count: 5140
[4]
  z-score: -0.243 (inactive)
  cell count: 5210

## CCCS(=O)(=O)Nc1ccc(F)c(C(=O)c2c[nH]c3ncc(-c4ccc(Cl)cc4)cc23)c1F
[1]
  z-score: -0.652 (inactive) and -0.181 (inactive)
  cell count: 4780 and 6010
[2]
  z-score: -0.587 (inactive) and -0.185 (inactive)
  cell count: 4780 and 5900
[3]
  z-score: -0.572 (inactive) and -0.608 (inactive)
  cell count: 4410 and 5850
[4]
  z-score: 0.969 (inactive) and -0.885 (inactive)
  cell count: 2140 and 5020

## O=C(O)c1ccc(-c2c[nH]c3ncc(-c4ccccc4)cc23)cc1C1CCCC1
[5]
  z-score: -0.226 (inactive)
  cell count: 6280
[6]
  z-score: -0.179 (inactive)
  cell count: 6090
[7]
  z-score: -0.154 (inactive)
  cell count: 5580
[4]
  z-score: 2.58 (active)
  cell count: 1970

## Cn1cc(C=C2C(=O)Nc3cccnc32)c2ccccc21
[1]
  z-score: -0.136 (inactive)
  cell count: 5300
[2]
  z-score: -0.0135 (inactive)
  cell count: 5320
[3]
  z-score: -0.221 (inactive)
  cell count: 5410
[4]
  z-score: -0.519 (inactive)
  cell count: 4520

## Cn1c(SCC(=O)N2CCCC2C(=O)Nc2ccccc2-c2ccccc2)nc2ccccc21 (stereo not given)
[1]
  z-score: -0.422 (inactive)
  cell count: 5510
[2]
  z-score: -0.389 (inactive)
  cell count: 5800
[3]
  z-score: -0.142 (inactive)
  cell count: 5780
[4]
  z-score: -0.283 (inactive)
  cell count: 5710

## CC(C)CCOc1ccc(NC(=S)Nc2ccc(OCCC(C)C)cc2)cc1
  z-score: -0.0536 (inactive)
  cell count: 5220

## Cc1nc2ccc(-n3ncc(C(=O)c4cc5ccccc5[nH]4)c3N)cc2[nH]1
[1]
  z-score: -0.114 (inactive)
  cell count: 5810
[2]
  z-score: -0.221 (inactive)
  cell count: 5920
[3]
  z-score: -0.0631 (inactive)
  cell count: 5510
[4]
  z-score: 5.29 (active)
  cell count: 3410

## CCCCC[C@H](O)/C=C/[C@H]1[C@H](O)CC(=O)[C@@H]1C/C=C\CCCC(=O)OCC(O)CO (stereo not given in full)
  z-score: 0.364 (inactive)
  cell count: 5190

## CCCNC1CCc2nc(N)sc2C1 (stereo not given)
[1]
  z-score: -0.399 (inactive)
  cell count: 6960
[2]
  z-score: -0.375 (inactive)
  cell count: 6720
[3]
  z-score: -0.412 (inactive)
  cell count: 6830
[4]
  z-score: -0.168 (inactive)
  cell count: 6380

## CCOc1ccc(S(=O)(=O)N(CC(=O)N=Nc2c(O)[nH]c3ccccc23)c2ccccc2)cc1
Library stock 10 mM
  outcome: inactive; censored for cell count
[1]
  z-score: 0.0734 (inactive)
  cell count: 5190
[2]
  z-score: 0.0751 (inactive)
  cell count: 5160
[3]
  z-score: 0.419 (inactive)
  cell count: 4350

## CC/C=C\C/C=C\C/C=C\C/C=C\CCCCC(=O)OCC
  z-score: -0.596 (inactive)
  cell count: 5380

## Nc1nccc2c1ncn2C1C=C(CO)C(O)C1O (stereo not given)
Library stock 10 mM
  outcome: inactive; censored for cell count
[5]
  z-score: -0.246 (inactive)
  cell count: 5790
[6]
  z-score: 0.747 (inactive)
  cell count: 4240
[7]
  z-score: 2.95 (active)
  cell count: 1810

## CCCCCCCCCCCC(=O)NC[C@]1(C)CCC[C@]2(C)c3ccc(C(C)C)cc3CC[C@@H]12
  z-score: 0.0192 (inactive)
  cell count: 4880

## CCCCCCCCCCCCCCCC(=O)OC[C@@H](O)COP(=O)(O)O
  z-score: 0.759 (inactive)
  cell count: 4710

## CC(=O)O[C@@]12C[C@@H](C)[C@@]3(O)[C@@H](C=C(CO)C[C@]4(O)C(=O)C(C)=C[C@@H]34)[C@@H]1C2(C)C
  z-score: 2.36 (active)
  cell count: 5140

## CCCCC[C@H](O)/C=C/[C@H]1C=CC(=O)[C@@H]1CCCCCCC(=O)O
  z-score: 0.664 (inactive)
  cell count: 4830

## Cc1nc(Nc2n[nH]c3c2CN(C(=O)NC(CN(C)C)c2ccccc2)C3(C)C)c2sccc2n1 (stereo not given)
Library stock 1.67 mM
  outcome: inactive; censored for cell count
Library stock 10 mM
  outcome: inactive; censored for cell count
[5]
  z-score: 0.353 (inactive)
  cell count: 4470
[6]
  z-score: 1.68 (inactive)
  cell count: 2250

## Oc1ccc(Nc2nc(-c3ccc(Cl)cc3)cs2)cc1
  z-score: -0.695 (inactive)
  cell count: 4930
[1]
  z-score: 0.00338 (inactive)
  cell count: 5690
[2]
  z-score: -0.177 (inactive)
  cell count: 5570
[3]
  z-score: -0.154 (inactive)
  cell count: 5530
[4]
  z-score: 1.99 (active)
  cell count: 2610

## Cc1cccc(Nc2nc(-c3ccncc3)cs2)c1
  z-score: -0.555 (inactive)
  cell count: 5440

## COc1cccc(OC)c1-c1ccc(CC(NC(=O)c2c(Cl)cccc2Cl)C(=O)O)cc1 (stereo not given)
[5]
  z-score: -0.0712 (inactive)
  cell count: 5760
[6]
  z-score: -0.126 (inactive)
  cell count: 5740
[7]
  z-score: -0.192 (inactive)
  cell count: 5820
[4]
  z-score: -0.205 (inactive)
  cell count: 5840
